{"source": "PubChem BioAssay AID1814", "about": "(Broad Institute, 2009)", "note": "Among all 300,000 compounds or so, about 22,000 (7.3%) were called active. Inconclusive results (about 2%) are left out. Cut-off read from the data, not from the text of the source: active = activity score below about -60%; inconclusive = mostly about -28% to -61%; inactive = positive scores. Many of the other results were omitted from the sample, so actives are more common in it than they were."}
{"assay": "Activators working through SNCA 5'UTR binding (MLPCN) (AID 1814)", "settings": "alpha-synuclein 5'UTR reporter, activators screen; stronger effect = lower value; tested at 7.5 µM"}
{"smiles": "O=C(CSc1ccccc1)Nc1ccc(C(=O)Nc2cccc(O)c2)cc1", "activity score": "-104% (active)"}
{"smiles": "Cc1ccc2nc(N3CCN(C(=O)c4ccco4)CC3)sc2c1", "activity score": "-216% (active)"}
{"smiles": "CC(=O)Oc1ccc(C(=O)Nc2nccs2)cc1", "activity score": "-98% (active)"}
{"smiles": "Cc1ccc(SCC(=O)c2cc(C)c(OC(=S)N(C)C)c(C)c2)cc1", "activity score": "-155% (active)"}
{"smiles": "Cc1ccc(/C=N/NC(=O)CSc2nc3ccccc3o2)cc1", "activity score": "-108% (active)"}
{"smiles": "CCCC(=O)Nc1ccc2c(c1)nc1n2CCSC1", "activity score": "-94.7% (active)"}
{"smiles": "Cc1cccc(NC(=O)c2nc(S(=O)(=O)Cc3ccccc3)ncc2Cl)c1", "activity score": "84.8% (inactive)"}
{"smiles": "N/C(=N\\OC(=O)CCC1CCCCC1)c1ccccn1", "activity score": "-180% (active)"}
{"smiles": "Cc1ccc(NC(=O)c2sc3nc(N)c(C#N)cc3c2N)cc1", "activity score": "-133% (active)"}
{"smiles": "NC(=S)N/N=C/c1coc2cc(Cl)ccc2c1=O", "activity score": "-88.7% (active)"}
{"smiles": "Cc1ccc(SCC(=O)Nc2ccc3c(c2)OCCO3)cc1", "activity score": "-96.9% (active)"}
{"smiles": "O=C(Cc1cccs1)NCc1cccc(C(F)(F)F)c1", "activity score": "-110% (active)"}
{"smiles": "CC(=O)Oc1ccccc1C(=O)Nc1ncc([N+](=O)[O-])s1", "activity score": "-68.7% (active)"}
{"smiles": "C=C(C)C(=O)O[C@H]1C/C(C)=C\\C(=O)/C=C(\\C)[C@H](O)[C@@H]2OC(=O)C(=C)[C@@H]21", "activity score": "-250% (active)"}
{"smiles": "O=C(CN1C(=O)C2C3C=CC(C3)C2C1=O)Nc1nc(-c2ccccn2)cs1", "note": "(stereo unspecified)", "activity score": "82.4% (inactive)"}
{"smiles": "CCS(=O)(=O)N1Cc2ccccc2CC1C(=O)Nc1nc2ccc(F)cc2s1", "note": "(stereo unspecified)", "activity score": "-83.8% (active)"}
{"smiles": "COc1ccc(N2CCN(C(=O)c3cccs3)CC2)cc1", "activity score": "-69.4% (active)"}
{"smiles": "CC(C)n1c(=O)[nH]c2cc(C(=O)Nc3ccccc3)ccc21", "activity score": "-119% (active)"}
{"smiles": "CSCc1ccc(C(=O)Nc2cc(C)cc(C)c2)cc1", "activity score": "-126% (active)"}
{"smiles": "CC(=O)c1ccc(NC(=O)c2sc3nc4n(c(=O)c3c2C)CCCCC4)cc1", "activity score": "-89.5% (active)"}
{"smiles": "O=C(NNC(=O)c1cc2c(s1)CCCC2)c1ccccc1", "activity score": "-80.5% (active)"}
{"smiles": "Cc1nc(-c2ccccc2)sc1C(=O)/C=C/c1ccccc1", "activity score": "-83.8% (active)"}
{"smiles": "CC1=CC(=C(C#N)c2nc3ccccc3s2)C=C(C)N1c1ccc(F)cc1F", "activity score": "-123% (active)"}
{"smiles": "Cc1cc2c(C)nc(N/N=C/c3ccccc3)nc2o1", "activity score": "-123% (active)"}
{"smiles": "CN1C(=O)/C(=C/C=C2\\SCCN2C)OC1=S", "activity score": "-169% (active)"}
{"smiles": "O=C(Nc1cccc(-c2nnc(-c3ccccc3)o2)c1)C1CCCO1", "note": "(stereo unspecified)", "activity score": "-126% (active)"}
{"smiles": "O=C(CCc1ccccc1)Nc1cccc(-c2nnc(-c3ccco3)o2)c1", "activity score": "-74.1% (active)"}
{"smiles": "CCCOc1ccc(C(=O)C(CCC(CNCC)C(=O)c2ccc(OCCC)cc2)CNCC)cc1", "note": "(stereo unspecified)", "activity score": "107% (inactive)"}
{"smiles": "COc1ccc(C2CC(c3cccs3)=Nc3ccccc3S2)cc1OC", "note": "(stereo unspecified)", "activity score": "-90.7% (active)"}
{"smiles": "O=C(Nc1nnc(-c2ccccc2F)s1)c1ccccc1F", "activity score": "-172% (active)"}
{"smiles": "CC1(C)C=Cc2c(ccc3c2OC[C@@H](c2ccc(O)cc2O)C3)O1", "activity score": "-154% (active)"}
{"smiles": "COc1ccccc1C1C2=C(COC2=O)Nc2cc3c(cc21)OCO3", "note": "(stereo unspecified)", "activity score": "98.1% (inactive)"}
{"smiles": "O=C(COC(=O)c1cccc(Br)c1)Nc1cccc2c1C(=O)c1ccccc1C2=O", "activity score": "-79% (active)"}
{"smiles": "Cc1cccc(C(=O)Nc2ccc(C(=O)/C=C/c3cccs3)cc2)c1", "activity score": "-92.4% (active)"}
{"smiles": "CN(C)CCCN(C(=O)c1ccc(S(=O)(=O)N2CCCc3ccccc32)cc1)c1nc2ccc(F)cc2s1", "activity score": "74.2% (inactive)"}
{"smiles": "COc1ccc(OCc2ccc(-c3nc4ccccc4c(=O)n3N)o2)cc1", "activity score": "-143% (active)"}
{"smiles": "Cc1cccc(-n2ncc(Cl)c(Cl)c2=O)c1", "activity score": "-220% (active)"}
{"smiles": "CS(=O)(=O)N1CCc2nc(-c3ccccc3)sc2C1", "activity score": "-90.2% (active)"}
{"smiles": "Cc1cccc(OCC(=O)Nc2ccccc2F)c1", "activity score": "-140% (active)"}
{"smiles": "Cc1cccc(CS(=O)(=O)c2ncc(Cl)c(C(=O)Nc3ccc(F)cc3)n2)c1", "activity score": "59.7% (inactive)"}
{"smiles": "C/C(=N\\NC(=O)c1nc(C)cc(C)n1)c1ccccc1", "activity score": "-137% (active)"}
{"smiles": "NC(=O)Nc1ccccc1C(=O)NCCc1ccccc1", "activity score": "-90.2% (active)"}
{"smiles": "COc1ccc(NC(=O)c2c(C)oc3c2CCCC3)cc1", "activity score": "-64.6% (active)"}
{"smiles": "Cc1ccc(OCC(=O)Nc2ccc(-c3nc4ncccc4o3)cc2)cc1", "activity score": "-85.6% (active)"}
{"smiles": "COc1ccc(C(=O)NC(=S)NC2CCCCC2)cc1", "activity score": "-137% (active)"}
{"smiles": "C=CCOc1ccc(/C=C2\\SC(=S)N(CCC(=O)O)C2=O)cc1", "activity score": "80% (inactive)"}
{"smiles": "O=C(OCc1ccccc1F)c1ccc2c(c1)OCCO2", "activity score": "-210% (active)"}
{"smiles": "CCOC(=O)c1nc(-c2ccc3c(c2)OCO3)[nH]c1C", "activity score": "-109% (active)"}
{"smiles": "CC[n+]1cc(C)ccc1/C=C/c1ccc(N(C)C)cc1", "activity score": "90.6% (inactive)"}
{"smiles": "CCc1cc(C(N)=O)c(NC(=O)c2ccc(OC)cc2)s1", "activity score": "-174% (active)"}
{"smiles": "Cc1nc(-c2ccccc2)sc1C1(C)CC(c2cccnc2)=NO1", "note": "(stereo unspecified)", "activity score": "-91.2% (active)"}
{"smiles": "C/C(=N\\NC(=O)c1ccc(C)cc1)C1C(=O)c2ccccc2C1=O", "activity score": "-78.5% (active)"}
{"smiles": "CCOc1ccc(OCc2cccc(C(=O)N(CC)CC)c2)cc1", "activity score": "50.8% (inactive)"}
{"smiles": "Cc1cccc(NC(=S)Nc2ccc(Cl)c(Cl)c2)c1", "activity score": "-115% (active)"}
{"smiles": "O=C(/C=C/c1ccco1)Nc1cccc(-c2nc3ccccc3[nH]2)c1", "activity score": "-143% (active)"}
{"smiles": "O=C(/C=C/Sc1ncn[nH]1)c1ccc(Cl)cc1", "activity score": "-73.9% (active)"}
{"smiles": "CCC(C)NC(=O)CCCc1ccccc1", "note": "(stereo unspecified)", "activity score": "-63.7% (active)"}
{"smiles": "Cc1ccc(NC(=O)Nc2ccc3oc(C)nc3c2)cc1", "activity score": "-272% (active)"}
{"smiles": "Cn1c(COc2ccc(Cl)cc2)nc2ccccc2c1=O", "activity score": "-91.8% (active)"}
{"smiles": "COC(=O)c1ccc(NCC(=O)c2ccccc2)cc1", "activity score": "-123% (active)"}
{"smiles": "CC(=O)c1ccc(Oc2cc(C)nc(-n3nc(C)cc3C)n2)cc1", "activity score": "80.1% (inactive)"}
{"smiles": "C/C(=C\\C(=O)c1ccccc1)Nc1cccc(O)c1", "activity score": "-246% (active)"}
{"smiles": "O=C(Nc1cccc(-c2nc3ccccc3[nH]2)c1)c1ccc(C(=O)Nc2cccc(-c3nc4ccccc4[nH]3)c2)cc1", "activity score": "-70.2% (active)"}
{"smiles": "Cc1cccc(N=Nc2c(O)[nH]c3ccc(F)cc23)c1", "activity score": "-147% (active)"}
{"smiles": "O=C(N/N=C/c1ccc(OCc2ccccc2)cc1)c1ccc(O)cc1", "activity score": "-70.7% (active)"}
{"smiles": "CC(C)Cc1cc(C(=O)Nc2cc(Br)ccc2O)no1", "activity score": "-135% (active)"}
{"smiles": "O=C(/C=C/c1ccc(N2CCOCC2)cc1)c1ccccc1", "activity score": "-152% (active)"}
{"smiles": "CSc1nc(-c2ccccc2)nc(C(Cl)Cl)n1", "activity score": "114% (inactive)"}
{"smiles": "CCOC(=O)c1c(Cc2ccc(Cl)cc2)c[nH]c1C", "activity score": "-90.9% (active)"}
{"smiles": "CC1(C)C2CC=C(/C=N/NC(=O)c3ccc(Cl)cc3)C1C2", "note": "(stereo unspecified)", "activity score": "-63.4% (active)"}
{"smiles": "S=C(NCCc1ccccc1)Nc1ccccc1", "activity score": "-89.3% (active)"}
{"smiles": "COC(=O)c1c(NC(=O)c2ccccc2F)sc2c1C(C(=O)OC)CC2", "note": "(stereo unspecified)", "activity score": "-72.4% (active)"}
{"smiles": "Cc1nn(-c2ccc([N+](=O)[O-])cc2)c(N)c1-c1ccccc1", "activity score": "-143% (active)"}
{"smiles": "CCC(=C/c1sc2ccc3ccccc3c2[n+]1C)/C=C1\\Sc2ccc3ccccc3c2N1C", "activity score": "-122% (active)"}
{"smiles": "COc1ccc(NC(=O)/C(Cl)=C(/Cl)S(=O)Cc2ccc(C)cc2)cn1", "note": "(stereo unspecified)", "activity score": "106% (inactive)"}
{"smiles": "c1ccc(CSc2nnc(-c3ccco3)n2Cc2ccccc2)cc1", "activity score": "-126% (active)"}
{"smiles": "COC(=O)c1ccc(/C=N/N2C(C)CCCC2C)cc1", "note": "(stereo unspecified)", "activity score": "-172% (active)"}
{"smiles": "O=C(Cc1ccc(Br)cc1)N1CCN(c2ccccn2)CC1", "activity score": "-73.7% (active)"}
{"smiles": "COc1ccc(-c2nc3cc([N+](=O)[O-])ccc3o2)cc1OC", "activity score": "-65.4% (active)"}
{"smiles": "Cn1nnnc1SCC(=O)Nc1nc2ccccc2s1", "activity score": "-151% (active)"}
{"smiles": "COC(=O)c1ccc(NC(=O)Nc2ccc(C)cc2)cc1", "activity score": "-81.9% (active)"}
{"smiles": "O=C1c2ccccc2NC(c2ccc(-c3cccc(Cl)c3)o2)N1O", "note": "(stereo unspecified)", "activity score": "-145% (active)"}
{"smiles": "CCOC(=O)c1c(C)[nH]c(C2=NNC(=NC(C)COC)SC2)c1C", "note": "(stereo unspecified)", "activity score": "-98.9% (active)"}
{"smiles": "CC(=O)c1cccc(NC(=O)C2COc3ccccc3O2)c1", "note": "(stereo unspecified)", "activity score": "-134% (active)"}
{"smiles": "O=C(Nc1cccc(Br)c1)c1ccc2snnc2c1", "activity score": "-93% (active)"}
{"smiles": "Cc1ccc(-c2nc(COC(=O)c3c(C)noc3C)cs2)cc1", "activity score": "-170% (active)"}
{"smiles": "O=c1oc2ccccc2cc1-c1cn(-c2ccccc2)c(=S)[nH]1", "activity score": "119% (inactive)"}
{"smiles": "CCn1nnnc1SCC(=O)c1ccc(C)cc1C", "activity score": "-81% (active)"}
{"smiles": "COc1ccc(S(=O)(=O)N2CCCC(C(=O)Nc3ccc(NC(=O)c4ccccn4)cc3)C2)cc1", "note": "(stereo unspecified)", "activity score": "-87.5% (active)"}
{"smiles": "COC(=O)/C(=C1\\Oc2ccc(C(C)(C)C)cc2S1)C(F)(F)F", "activity score": "-189% (active)"}
{"smiles": "CC(=O)N1CCC(C(=O)Nc2nc(-c3ccccc3)ns2)CC1", "activity score": "-82.9% (active)"}
{"smiles": "COc1cc(SC)ccc1C(=O)Nc1nc(C)cs1", "activity score": "96.2% (inactive)"}
{"smiles": "Brc1ccc(C2CC(c3ccccc3)=Nc3ccccc3N2)cc1", "note": "(stereo unspecified)", "activity score": "-141% (active)"}
{"smiles": "Cc1ccc(N)cc1-n1c(C)ccc1C", "activity score": "-77.6% (active)"}
{"smiles": "FC(F)(F)Oc1ccc(-c2cn3cccnc3n2)cc1", "activity score": "-80.4% (active)"}
{"smiles": "COc1ccc(-c2noc(-c3ccc(C)cc3)n2)cc1", "activity score": "-153% (active)"}
{"smiles": "CCC(=O)Oc1cccc(C(=O)Nc2ccc(-c3nnc(-c4ccco4)o3)cc2)c1", "activity score": "-227% (active)"}
{"smiles": "COc1ccc(C(=O)Nc2nncs2)c(OC)c1", "activity score": "-106% (active)"}
{"smiles": "Cc1cccc(N=C2NN=C(c3c[nH]c4ccccc34)CS2)c1", "activity score": "-102% (active)"}
{"smiles": "O=C(c1cc(-c2ccc(Cl)cc2)on1)N1CCN(c2ccccc2)CC1", "activity score": "-113% (active)"}
{"smiles": "NS(=O)(=O)c1ccccc1NC(=O)c1c(O)c2ccccc2[nH]c1=O", "activity score": "-64.6% (active)"}
